# Measured values reported in PubChem BioAssay AID602357 (National Center for Advancing Translational Sciences (NCATS), 2012).
# Records with an inconclusive call do not appear. A number with no mark means an inactive call. Activity calls are given as the source filed them. Calls come from the whole dose curve; as a rule, active = well fitted inhibition curve with a large enough effect; inconclusive = small, poorly fitted or top-dose-only effect; inactive = no such curve, though single readings can be large or run the other way.
# Target: Luciferin 4-monooxygenase (Photinus pyralis) (UniProt P08659)
# Assay: FLuc inhibitory activity for the follow-up compounds in a biochemical assay with Km concentrations of substrate
# Details: purified FLuc, Km substrates, luminescence; series mostly up to 57.5 µM; activity change, negative = inhibition: at the top concentration
# Excerpt: NCGC Assay Overview: Firefly (Photinus pyralis) luciferase is one of the most commonly used transcriptional reporters. It is considered one of the more dynamically responsive reporters - that is, responsive to changes in reporter transcription - as it requires no post-translational modifications and is enzymatically active directly after protein synthesis (Wood, 1998). With no endogenous expression in mammalian cells and without the requirement of external excitation, it offers very little background signal, thus generally providing excellent signal to background for most assays. Previous profiling work to determine the prevalence of compounds that affect FLuc enzymatic activity (PubChem AID 411) identified that ~3% of the MLSMR library (then at ~72K) inhibited FLuc. […] Of the compounds identified in this profile that inhibited FLuc, 151 compounds were selected for further analysis, in an effort to better understand their mode of inhibiting FLuc. The assay described here confirms the FLuc inhibitory activity of the 151 compounds.
# NCGC Assay Protocol Summary: Reagents: 50mM Tris acetate, pH 7.5; 10mM Mg acetate; 10uM D-luciferin (Sigma #L9504); 10uM ATP; 0.01% Tween-20; 0.05% BSA; 10nM P. pyralis luciferase (Sigma #L9506) Control compounds used were two known firefly luciferase inhibitors (3-(5-(3-chlorophenyl)-1,2,4-oxadiazol-3-yl)benzoic acid and 5-(2-fluorophenyl)-3-phenyl-1,2,4-oxadiazole), and DMSO. Three microliters containing firefly luciferase substrates in buffer (final concentrations: 50mM Tris acetate, pH 7.5, 10mM Mg acetate, 0.01% Tween-20, 0.05% BSA, 10uM D-luciferin, and 10uM ATP) are dispensed into each well of a Greiner white, solid-bottom 1536-well format plate using a flying reagent dispenser (FRD). These assay plates were then treated with 23nL of compound or DMSO using a Kalypsys pin tool, which allows for delivery of a 12-point intraplate titration of each compound to the assay plate (quantitative HTS), with a final compound concentrations ranging from approximately ~60uM to 0.3nM. One microliter of firefly luciferase in 500mM Tris-acetate buffer was then delivered by FRD to each well for a final enzyme concentration of 10nM. Luciferase activity was then measured using a ViewLux CCD imager (PerkinElmer), with an average exposure time of 2-30 seconds (2X binning, medium/high gain).
# Luciferin 4-monooxygenase (Photinus pyralis), sequence (P08659 whole entry, looked up): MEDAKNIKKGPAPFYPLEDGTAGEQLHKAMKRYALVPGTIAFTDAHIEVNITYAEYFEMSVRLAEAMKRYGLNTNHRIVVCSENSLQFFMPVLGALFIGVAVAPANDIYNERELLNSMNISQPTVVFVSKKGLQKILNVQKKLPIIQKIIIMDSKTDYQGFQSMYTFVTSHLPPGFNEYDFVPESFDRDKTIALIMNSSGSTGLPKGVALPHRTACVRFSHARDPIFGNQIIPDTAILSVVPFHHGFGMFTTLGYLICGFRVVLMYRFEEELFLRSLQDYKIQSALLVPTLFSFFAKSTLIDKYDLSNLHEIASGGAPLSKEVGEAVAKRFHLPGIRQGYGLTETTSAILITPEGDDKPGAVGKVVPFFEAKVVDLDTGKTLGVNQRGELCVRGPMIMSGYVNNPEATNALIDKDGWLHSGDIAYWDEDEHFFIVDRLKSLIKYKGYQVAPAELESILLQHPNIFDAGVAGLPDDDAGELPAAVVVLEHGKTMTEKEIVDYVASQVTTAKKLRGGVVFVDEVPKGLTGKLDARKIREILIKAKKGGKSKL
Structure (SMILES),"activity change, negative = inhibition [%]",Potency
COc1ccc2nc(NC(=O)c3nc(S(=O)(=O)Cc4ccc(C)cc4)ncc3Cl)sc2c1,-9.87,
Cc1c(NS(C)(=O)=O)cccc1-c1nc2ccccc2s1,,8.19 µM (active)
C/C(=N\NC(=O)c1ccccc1NC(=O)c1ccc(Cl)cc1)c1ccncc1,,0.0116 µM (active)
COc1ccc2nc(NC(=O)c3ccc(S(=O)(=O)N4CCCC(C)C4)cc3)sc2c1 (stereo not given),-0.483,
Cc1ccc(C(=O)Nc2ccc(C(=O)O)cc2)cc1S(=O)(=O)Nc1ccccc1,18.1,
O=C(Nc1ccccc1C(=O)O)c1cccc(S(=O)(=O)Nc2ccc(Br)cc2)c1,-10.2,
Nc1ccccc1C(=O)Nc1cccc(C(=O)O)c1,,2.06 µM (active)
COc1ccc(Br)cc1C(=O)Nc1ccc(C(=O)O)cc1,0.649,
O=C(O)c1ccc(NC(=O)c2ccccc2NC(=O)c2ccccc2Br)cc1,,23.1 µM (active)
CC(C)(C)C(=O)Nc1ccc(-c2nc3ccccc3s2)cc1,,0.0116 µM (active)
CC(=O)Oc1ccc(C(=O)Nc2ccccc2C(=O)Nc2ccc(C(=O)O)cc2)cc1,,5.8 µM (active)
O=C(O)c1ccccc1NC(=O)c1ccccc1Nc1ccccc1,,18.3 µM (active)
CN(C)S(=O)(=O)c1ccc(C(=O)Nc2cccc(C(=O)O)c2)cc1,,10.3 µM (active)
COc1cc(OC)cc(C(=O)Nc2ccccc2-c2nc3ccccc3s2)c1,6.62,
CCOc1ccc2nc(NC(=O)c3ccccn3)sc2c1,,0.517 µM (active)
COc1cccc(-c2nc3ccccc3s2)c1,,1.3 µM (active)
Cc1ccc(C(=O)Nc2cccc(C(=O)O)c2)cc1S(=O)(=O)N1CCCC1,,0.058 µM (active)
CN(C)S(=O)(=O)c1ccc(C(=O)Nc2ccccc2C(=O)O)cc1,,13 µM (active)
COc1ccc(-c2cccc(C(=O)Nc3cccc(C(=O)O)c3)c2)cc1,,4.61 µM (active)
O=C(Nc1ccccc1C(=O)Nc1ccccc1C(=O)O)c1ccccc1,,16.3 µM (active)

Structure (SMILES),"activity change, negative = inhibition [%]",Potency
O=C(O)c1cccc(NC(=O)c2ccc(COc3ccc(Cl)cc3)cc2)c1,,3.66 µM (active)
Nc1ccc(-c2nc3cc(N)ccc3s2)cc1,,0.819 µM (active)
CCOc1ccc2nc(NC(=O)Cc3cccs3)sc2c1,,10.3 µM (active)
Cc1ccc2sc(-c3ccc(N)cc3)nc2c1,,0.183 µM (active)
CCOc1ccc2nc(NC(=O)c3ccccc3)sc2c1,,0.326 µM (active)
CC(C)CC(=O)Nc1cccc(C(=O)Nc2ccccc2C(=O)O)c1,,18.3 µM (active)
Cn1c(N/N=C/c2cc3ccccc3nc2Cl)nc2ccccc21,,0.058 µM (active)
O=C(Nc1ccccc1C(=O)O)c1ccc(Cl)c(S(=O)(=O)N2CCOCC2)c1,,8.19 µM (active)
CN=c1scc(-c2ccccc2F)n1/N=C/c1ccc[nH]1,,0.0461 µM (active)
COc1ccc2nc(NC(=O)c3ccc(NS(=O)(=O)c4cccs4)cc3)sc2c1,,10.3 µM (active)
COc1ccc(C(=O)Nc2ccccc2C(=O)N/N=C/c2ccc(O)c(OC)c2)cc1,,0.0037 µM (active)
COc1ccc2nc(NC(=O)Cc3cccs3)sc2c1,,7.3 µM (active)
COc1cccc(OC)c1C(=O)Nc1cccc(C(=O)Nc2cccc(C(=O)O)c2)c1,,5.8 µM (active)
O=C(Nc1ccccc1C(=O)O)c1ccc(NC(=O)C2CC2)cc1,,2.59 µM (active)
Cc1ccc(S(=O)(=O)N2CCOCC2)cc1C(=O)Nc1ccccc1C(=O)O,-19.3,
COc1cc(OC)cc(C(=O)Nc2ccc(-c3nc4ccccc4s3)c(C)c2)c1,-20.8,
CCCC(=O)Nc1nc2ccc(OCC)cc2s1,,13 µM (active)
CCOc1ccc2nc(NC(=O)c3ccoc3C)sc2c1,,0.651 µM (active)
O=C(Nc1ccccc1C(=O)O)c1ccccc1,,32.6 µM (active)
O=C(Nc1ccccc1C(=O)O)c1cccc(NC(=O)c2ccccc2Br)c1,,32.6 µM (active)
